Assay results: PubChem BioAssay (NCATS)
Results filed as inconclusive are left out. The source made the active and inactive calls. The call rests on the fitted dose curve; in most records, active means well fitted inhibition curve with a large enough effect; inconclusive means small, poorly fitted or top-dose-only effect; inactive means flat fitted curve, though single readings scatter.

How the values were obtained:
Assay in all cases: qHTS profiling for inhibitors of Plasmodium falciparum proliferation (AID 504749); further: nearly all actives have a fitted effect of over 60% in size
Settings in all cases: P. falciparum in erythrocytes, SYBR Green DNA, 72 h; series mostly up to 28.7 µM
CP191 = tested on: CP191
In short: (§1)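 Infected RBCs, 0.3% parasitemia/2.5% Hct final; cpd 72 h, 37 C, 5% CO2; lysis buffer with saponin/triton/SYBR Green I, o/n RT dark; FI 485/535; norm. to artemisinin (0.29 uM) and DMSO.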

CP192 = tested on: CP192
In short: as §1

CP194 = tested on: CP194
In short: as §1

CP201 = tested on: CP201
In short: as §1

CP203 = tested on: CP203
In short: as §1

CP211 = tested on: CP211
In short: as §1

CP215 = tested on: CP215
In short: as §1

CP217 = tested on: CP217
In short: as §1

CP237 = tested on: CP237
In short: as §1

CP238 = tested on: CP238
In short: as §1

Measured: Potency

NCCCC(O)(P(=O)(O)O)P(=O)(O)O
inactive: all assays above

NC(N)=NC(N)=NCCc1ccccc1
inactive: all assays above

C[C@]12C=CC(=O)C=C1CC[C@@H]1[C@@H]2C(=O)C[C@@]2(C)[C@H]1CC[C@]2(O)C(=O)CO
inactive: all assays above

OC(Cn1cncn1)(Cn1cncn1)c1ccc(F)cc1F
inactive: all assays above

CC(C)NCC(O)c1ccc(NS(C)(=O)=O)cc1 (stereo not given)
inactive: all assays above

Cc1nnc(NS(=O)(=O)c2ccc(N)cc2)s1
inactive: all assays above

C#CCN[C@@H]1CCc2ccccc21
inactive: all assays above

CC(C)Cn1cnc2c(N)nc3ccccc3c21
inactive: all assays above

COc1cnc(NS(=O)(=O)c2ccc(N)cc2)nc1
inactive: all assays above

CCCN[C@H]1CCc2nc(N)sc2C1
inactive: all assays above

CCCc1cc(C(N)=S)ccn1
inactive: all assays above

Cc1cccc(N(C)C(=S)Oc2ccc3ccccc3c2)c1
inactive: all assays above

Nc1nc(N)nc(-c2cc(Cl)ccc2Cl)n1
inactive: all assays above

Nc1[nH]c(=O)ncc1F
inactive: all assays above

COc1ccc(-c2ccc3cc(C(=O)O)ccc3c2)cc1C12CC3CC(CC(C3)C1)C2
inactive: all assays above

Cc1ccnc2c1NC(=O)c1cccnc1N2C1CC1
inactive: all assays above

CCc1c2c(nc3ccc(OC(=O)N4CCC(N5CCCCC5)CC4)cc13)-c1cc3c(c(=O)n1C2)COC(=O)[C@]3(O)CC
inactive: all assays above

CC(C)OC(=O)C(C(=O)OC(C)C)=C1SC=CS1
inactive: all assays above

COc1cc(NS(=O)(=O)c2ccc(N)cc2)nc(OC)n1
inactive: all assays above
